# Source: PubChem BioAssay (NCI)
# Compounds without any hit were thinned out: in the full panel of roughly 83,000, 20% have a hit.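 Activity criterion: percent growth below 10, measured after cells in 96-well plates were exposed to a single compound concentration for 48 hours.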 Activity calls are given as the source filed them.
# Tested on: MDA-MB-468 breast
# Experiment: NCI-60 one-dose screen, 48 h (100 = growth as untreated, 0 = no growth, -100 = all killed)
# Settings: 10 µM unless noted
row,SMILES,growth
1,COc1ccc(/C=C/C(=O)c2ccc(O)c(CN3CCN(c4cc5c(cc4F)c(=O)c(C(=O)O)cn5C4CC4)CC3)c2)cc1,3.04% (active)
2,COc1ccc2nc3cc(Cl)ccc3c(Nc3ccc(O)cc3)c2c1,46% (inactive)
3,COc1cc(OC)c(S(N)(=O)=O)cc1C(=O)/C=C/c1ccc(C)cc1,-36.2% (active)
4,CCN(CC)c1ccc(C(=C2C=CC(=[N+](CC)Cc3cccc(S(=O)(=O)O)c3)C=C2)c2ccc(N(CC)Cc3cccc(S(=O)(=O)O)c3)cc2)cc1,12.1% (inactive)
5,C/C=C(\C)C(C(=O)NC1CCCCC1)N(C(=O)C1CCc2cc(F)ccc2O1)c1ccc([N+](=O)[O-])cc1 (stereo not given),85.6% (inactive)
6,O=C(CCN1CCCC1)Nc1ccc2c(NCc3ccc(F)cc3)c3ccccc3nc2c1,-46.1% (active)
7,O=C(CSc1nnc(-c2ccc(NC(=O)c3cccnc3)cc2)o1)N[C@@H](Cc1ccc(O)cc1)C(=O)O,110% (inactive)
8,Cc1ccc(Cc2cnc(NC(=O)/C=C/c3ccc(C)o3)s2)cc1,-0.221% (active)
9,CCc1ccc(-c2nnc(COc3ccc(-c4nc5ccccc5[nH]4)cc3OC)o2)cc1,86.9% (inactive)
10,CN1CCN(C(=O)OCCOCCOC(=O)N2CCN(C)CC2)CC1,107% (inactive)
11,CCOC(=O)C(C(=O)OCC)C1CCCCC1,105% (inactive)
12,O=C(NO)c1ccc(CNc2cccc3nc(C4CC4)n(-c4ccccc4)c(=O)c23)cc1,22.3% (inactive)
13,CC1(C(=O)O)CCC(N)(C(=O)O)C1(C)C (stereo not given),115% (inactive)
14,COC1OC(CO)C(OC)C(O)C1O (stereo not given),87.1% (inactive)
15,COc1cc(-c2c(C#N)c(-c3cccs3)nc3c2c(-c2ccccc2)nn3-c2ccccc2)ccc1O,95.4% (inactive)
16,Cc1cccc(N=NC(=S)NNc2cccc(C)c2)c1,116% (inactive)
17,O=C1N(Cc2ccccc2Cl)c2ccccc2C12NN=C(c1cccc(Cl)c1)S2 (stereo not given),-29.6% (active)
18,Nc1nc(N)c2c(ccc3nccc32)[nH]1,34.9% (inactive)
19,CCNCCNc1cc(-c2ccc(C#N)cc2)c(C#N)c2nc3ccccc3n12,-14.1% (active)
20,CCN(CC)CCSCCN(CC)CC,93.4% (inactive)

row,SMILES,growth
1,O=c1[nH]c(CNc2ccc(NCc3c(-c4ccccc4)no[n+]3[O-])cc2)nc2c1cnn2-c1ccccc1,33.2% (inactive)
2,N#Cc1c2c(c(N)[nH]c1=O)C(=O)NC2(O)c1ccccc1 (stereo not given),104% (inactive)
3,COc1ccc(-c2nc3sc(C4CC4)nn3c2/C=C2/C(=O)Nc3ccc(OC)cc32)cc1,23.3% (inactive)
4,COc1ccc2nc3ccccc3c(NCCNCC(C)O)c2c1 (stereo not given),-24.6% (active)
5,O=[N+]([O-])c1cccc(N=C(Nc2cccc([N+](=O)[O-])c2)c2ccccc2)c1,43.2% (inactive)
6,CCCCCCCCCCCCOB(OCCCCCCCCCCCC)OCCCCCCCCCCCC,99.2% (inactive)
7,NNC(=O)CCCCl,96% (inactive)
8,CC1=C(N2CCOCC2)C(N2CCOCC2)=C(C)C(=O)C1=O,97.1% (inactive)
9,COC(=O)CCCCCN=Cc1c(O)c(O)c(C(C)C)c2cc(C)c(-c3c(C)cc4c(C(C)C)c(O)c(O)c(C=NCCCCCC(=O)OC)c4c3O)c(O)c12,26.3% (inactive)
10,Nc1cc(-c2c[nH]c3ccc(F)cc23)nc2cc(-c3c[nH]c4ccc(F)cc34)nn12,115% (inactive)
11,C#C[C@]1(O)CC[C@H]2[C@@H]3CC=C4c5sc(Nc6cc(Cl)ccc6OC)nc5CC[C@]4(C)[C@H]3CC[C@@]21C,4.64% (active)
12,CC(O)C(F)(F)C(F)(F)C(F)(F)F (stereo not given),96.4% (inactive)
13,O=C(NNc1nc2cc(F)cc(F)c2n2cccc12)c1ccncn1,-7.49% (active)
14,CCCN1CCN(c2ccc3nc(-c4ccc5nc(-c6ccc(C(F)(F)F)cc6)[nH]c5c4)[nH]c3c2)CC1,-63.6% (active)
15,CCN(CC)CCCC(C)Nc1ccnc2cc(Cl)c(SCc3ccccc3)cc12 (stereo not given),-88.5% (active)
16,C=C1C(=O)O[C@H]2[C@H]1CC/C(COC(=O)CCC(=O)NCCOCCOCC(=O)Nc1ccc(OC)c(C(N)=O)c1O)=C\CC[C@@]1(C)O[C@@H]21,-17.5% (active)
17,O=C(CN1CCN(c2cc3c(cc2F)c(=O)c(C(=O)O)cn3C2CC2)CC1)N/N=C/c1ccco1,104% (inactive)
18,CC(=O)O[C@H]1CC[C@]2(C)[C@H]3CC=C4[C@@H]5CC(C)(C)CC[C@]5(C(=O)NCCNCCN)CC[C@@]4(C)[C@]3(C)CC[C@H]2C1(C)C,-78.2% (active)
19,CCCCCCCCCCCCCCCCCC[S+](C)CC (stereo not given),-42.5% (active)
20,Clc1ccccc1/C=C/c1nn2c(-c3ccncc3)nnc2s1,97.4% (inactive)
